The list is not random: actives were taken first. Their share in the collection is about 4.7%.
Pyk2 oligo antag: antagonists of Pyk2 self-association, primary screen, Q293 cells, FERM NanoBiT luminescence, HTS | Protein-tyrosine kinase 2-beta (Homo sapiens), Q14289 | active compounds read low | z-score (the deposit names both 25 µM and 10 µM) | 99,000 compounds, 0.83% hits | AID 1347419, 2020;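 active = Z-score of -3 or lower, scaled per plate to the spread of control and sample wells; inactive = z-score above -3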;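 also: negative z-score means lost luminescence so less FERM oligomerization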
Plk1 PBD FP: Plk1 polo box domain binding inhibitors, primary screen, biochemical, fluorescence polarization. 97,000 compounds, 0.13% hits. Plk1 PBD phosphopeptide binding. inhibition, %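 (tested at about 20 µM)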. Serine/threonine-protein kinase PLK1 (Homo sapiens), P53350; in the data active = inhibition above about 34%, passing the limit was not always enough
PLK1 kinase inh: human PLK1 kinase inhibitors, primary screen, biochemical, TR-FRET; Serine/threonine-protein kinase PLK1 (Homo sapiens), P53350; 97,000 compounds, 0.53% hits; recombinant PLK1 kinase, TR-FRET peptide phosphorylation; inhibition, % at 10 µM;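 active = inhibition of 50% or more in the single-concentration screen; inactive = inhibition below 50%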
sdo1 growth: growth rescue of sdo1-depleted yeast, primary screen, S. cerevisiae, bone marrow failure model; S. cerevisiae sdo1-depleted JHY4D growth rescue, OD600 30 h; active compounds read high; pdr5 snq2 efflux-pump mutant strain; z-score at 10 µM; 140,000 compounds, 0.21% hits; AID 817, 2007;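 active = z-score above 3 at both the 24 hr and the 30 hr optical density reads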
DAT uptake mod: changed hDAT dopamine uptake under cocaine IC80, either direction, primary screen, cocaine antagonist project, cell-based, LLC-PK1 hDAT, [14C]-dopamine uptake, MLSMR | Sodium-dependent dopamine transporter (Homo sapiens), Q01959 | LLC-PK1 hDAT cells, [14C]-dopamine uptake with cocaine IC80; actives deviate in either direction | B-score at 10 µM | 110,000 compounds, 1.3% hits | AID 449768, 2010;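 active = Z score or B-score, a plate-position-corrected score, falls beyond the plate's 99.7% confidence bounds, in either direction; inactive = both scores lie inside the 99.7% bounds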
Target sequence (Q01959 whole entry, looked up): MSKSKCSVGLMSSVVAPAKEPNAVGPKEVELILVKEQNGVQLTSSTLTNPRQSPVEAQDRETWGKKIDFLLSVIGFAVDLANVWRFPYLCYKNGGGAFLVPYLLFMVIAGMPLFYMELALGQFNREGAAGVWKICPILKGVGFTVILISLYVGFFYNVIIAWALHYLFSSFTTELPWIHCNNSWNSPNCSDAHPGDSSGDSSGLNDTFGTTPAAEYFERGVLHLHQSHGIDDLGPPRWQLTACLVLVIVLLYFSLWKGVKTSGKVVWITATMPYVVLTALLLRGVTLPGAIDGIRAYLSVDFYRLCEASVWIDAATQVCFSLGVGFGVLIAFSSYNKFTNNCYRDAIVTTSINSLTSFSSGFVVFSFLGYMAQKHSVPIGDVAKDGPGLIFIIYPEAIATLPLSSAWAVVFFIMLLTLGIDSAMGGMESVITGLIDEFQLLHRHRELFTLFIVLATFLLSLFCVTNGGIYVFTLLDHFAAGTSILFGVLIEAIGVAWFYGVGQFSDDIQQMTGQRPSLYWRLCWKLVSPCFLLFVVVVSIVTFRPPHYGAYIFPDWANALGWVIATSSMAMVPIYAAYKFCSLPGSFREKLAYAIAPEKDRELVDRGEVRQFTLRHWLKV
Cav3 T inh: Cav3.2 calcium influx blockers – cell-based, Fluo-4 calcium fluorescence, FDSS, MLSMR library, primary screen. Voltage-dependent T-type calcium channel subunit alpha-1H (Homo sapiens), O95180. Cav3.2-expressing cells; active compounds read low. B-score at 10 µM. 100,000 compounds, 4% hits. AID 449739, 2010;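 active = single-dose well whose peak fluorescence ratio is a statistical outlier from its plate by either plate-standardised score or position-corrected B-score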
SDO1 rescue DR: SDO1-depleted yeast growth rescue, concentration-response, diseases of bone marrow failure, JHY4D, OD600; shares compounds with sdo1 growth; S. cerevisiae JHY4D (SDO1-depleted) growth rescue, 30 h; active compounds read high; efflux-deficient strain, SNQ2 and PDR5 mutated; OD recovery (test concentration not listed); 440 compounds, 44% hits; AID 949, 2007;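 active = yeast growth recovered at 30 hours, either rising with dose fitted slope above 0.001 or with average optical density gain above 0.07, some results past the limit were not filed as active; inactive = growth falling with dose or no effect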
Numbers stand for hits; i = inactive; nt = not tested or not shown.

SMILES	Pyk2 oligo antag	Plk1 PBD FP	PLK1 kinase inh	sdo1 growth	DAT uptake mod	Cav3 T inh	SDO1 rescue DR
COc1ccc(C(=O)CSc2nnc(Cc3ccccc3)o2)cc1	i	i	i	7	i	i	i
CCOc1ccccc1/C=N/Nc1ccccc1[N+](=O)[O-]	i	i	i	i	i	i	i
O=S(=O)(O)c1nc2ccccc2n1CCOc1ccccc1	i	i	i	8.3	i	i	i
C[C@H]1CC[C@H]2C(=O)N3[C@H](c4ccccc4Br)[C@@H](C)CC[C@H]3C(=O)N2[C@@H]1c1ccccc1Br	nt	nt	nt	i	nt	nt	nt
COc1ccc(-c2c(C)sc(NC(=O)c3ccnn3C)c2C#N)cc1	nt	nt	nt	i	nt	nt	0.0848
CCCCCCCC#Cc1ccccc1/C=N/S(=O)c1ccc(C)cc1 (stereo not given)	nt	nt	nt	13	nt	nt	i
Cc1nn(Cc2c(Cl)cccc2Cl)c(Cl)c1/C=N/NC(=O)c1cccnc1	nt	nt	nt	i	nt	nt	nt
O=C(NCCc1ccccc1)C(NS(=O)(=O)c1cccc2nsnc12)c1ccccc1 (stereo not given)	nt	nt	nt	i	nt	nt	nt
O=C1OC(/C=C/c2ccc(Cl)cc2Cl)=NC/1=C\c1cccs1	i	nt	nt	i	nt	nt	nt
CC(=O)Nc1cc(N=Cc2ccc(O)cc2O)c(Cl)cc1Cl	nt	nt	nt	i	nt	nt	nt
Cc1cccc(C(=O)Nc2oc(-c3ccccc3)cc2C#N)c1	i	i	i	i	i	i	nt
CC(=O)N(c1c(C)n(C)n(-c2ccccc2)c1=O)C1(C(=O)NC2CCCC2)CCCCC1	i	nt	nt	10.8	i	i	0.0636
CCOC(=S)SCC(=O)N1CCc2cc(OC)ccc2C1C1C(=O)CCCC1=O (stereo not given)	nt	nt	nt	i	nt	nt	nt
O=C(Cc1cccs1)NC1(C(=O)NC2CCCC2)CCCCC1	nt	nt	nt	i	nt	nt	nt
O=C(CSc1nnc(-c2ccco2)o1)c1ccc(F)c(F)c1	i	i	i	i	i	i	nt
c1ccc(-c2cnn3c(-c4ccccc4)c(-c4ccccc4)nc3n2)cc1	nt	nt	nt	i	nt	nt	nt
CCCCC#Cc1ccccc1CC(=O)Nc1ccccc1	nt	nt	nt	i	i	i	nt
COC(=O)N/N=C\c1c(C)nn(-c2ccccc2)c1Cl	nt	nt	nt	i	nt	nt	nt
NC(=O)CCn1nc(-c2ccc(Cl)cc2)c2ccccc2c1=O	i	i	i	4.26	i	i	0.0766
N#Cc1cnn2cc(-c3ncc(C(F)(F)F)cc3Cl)cnc12	i	i	i	7.3	i	i	0.078
COc1ccc(S(=O)(=O)Cc2ccc(C(=O)N3CCN(c4ccccc4)CC3)o2)cc1	nt	nt	nt	i	i	i	nt
Cc1nn(C)c(C)c1S(=O)(=O)N1CCCC(C(=O)NC2CCCCCC2)C1 (stereo not given)	nt	nt	nt	i	i	i	0.0833
Cc1nnc(NC(=O)CSc2nnc(Cc3cccn3C)n2CCc2ccccc2)s1	i	i	i	i	i	i	nt
Cc1cc(-c2ccccc2)n2nc(C)c(C#N)c2n1	i	i	i	12	i	i	i
COC(=O)c1cc2ccsc2n1Cc1ccccc1F	nt	nt	nt	i	nt	nt	nt
SMILES	Pyk2 oligo antag	Plk1 PBD FP	PLK1 kinase inh	sdo1 growth	DAT uptake mod	Cav3 T inh	SDO1 rescue DR
N#Cc1cc(Br)ccc1N=C1CCCN1c1ccccc1	i	nt	nt	i	nt	nt	nt
CN(C)CCNC(=O)c1coc(=O)c(Br)c1	i	i	i	12.9	i	i	i
CCCOC(=O)c1cccc(Nc2nc(-c3cccnc3)nc3ccccc23)c1	nt	nt	nt	i	nt	nt	nt
Cc1ccc(S(=O)(=O)N2CCOCC2)cc1C(=O)OCC(=O)NC1CCS(=O)(=O)C1 (stereo not given)	nt	nt	nt	i	nt	nt	nt
COC(=O)NC1CCC(NC(=O)OC)CC1 (stereo not given)	nt	nt	nt	i	nt	nt	nt
NC1=NC(=O)/C(=C/c2cn(Cc3ccccc3)c3ccccc23)S1	nt	nt	nt	i	nt	nt	nt
Cc1ccc(S(=O)(=O)N(CC(=O)N/N=C\c2cccs2)c2cccc3cccnc23)cc1	nt	nt	nt	i	nt	nt	nt

Source: PubChem (several laboratories)
